Results on 36 compounds are retold here after ChEMBL document CHEMBL3433997, “St. Jude Leishmania screening dataset” (2016).

Common to all, as to assay type: functional
Assay [1] addresses Solute carrier family 2, facilitated glucose transporter member 1 (Homo sapiens) (UniProt P11166). Briefly: ST_JUDE_LEISH: Cytotoxicity at 2uM final concentration against transgenic Leishmania Mexicana promastigotes LmGLUT1 that are glucose transport deficient and complemented with the human glucose transporter GLUT1. Activity is measured by DNA content using SYBR green in vitro.

The target of assay [2] is Hexose transporter 1 (Plasmodium falciparum) (UniProt O97467). Briefly: ST_JUDE_LEISH: Cytotoxicity at 2uM final concentration against transgenic Leishmania Mexicana promastigotes LmPfHT that are glucose transport deficient and complemented with the Plasmodium falciparum hexose transporter. Activity is measured by DNA content using SYBR green in vitro.
Assay [3] concerns the target Glucose transporter (Leishmania mexicana) (UniProt O61059). Briefly: ST_JUDE_LEISH: Cytotoxicity at 2uM final concentration against transgenic Leishmania Mexicana promastigotes LmGT2 that are glucose transport deficient and complemented with the L. Mexicana glucose transporter 2. Activity is measured by DNA content using SYBR green in vitro.

A word on the inhibition: it is the change of the read-out against control, counted positive when it falls.

Solute carrier family 2, facilitated glucose transporter member 1 (Homo sapiens), sequence (P11166 whole entry): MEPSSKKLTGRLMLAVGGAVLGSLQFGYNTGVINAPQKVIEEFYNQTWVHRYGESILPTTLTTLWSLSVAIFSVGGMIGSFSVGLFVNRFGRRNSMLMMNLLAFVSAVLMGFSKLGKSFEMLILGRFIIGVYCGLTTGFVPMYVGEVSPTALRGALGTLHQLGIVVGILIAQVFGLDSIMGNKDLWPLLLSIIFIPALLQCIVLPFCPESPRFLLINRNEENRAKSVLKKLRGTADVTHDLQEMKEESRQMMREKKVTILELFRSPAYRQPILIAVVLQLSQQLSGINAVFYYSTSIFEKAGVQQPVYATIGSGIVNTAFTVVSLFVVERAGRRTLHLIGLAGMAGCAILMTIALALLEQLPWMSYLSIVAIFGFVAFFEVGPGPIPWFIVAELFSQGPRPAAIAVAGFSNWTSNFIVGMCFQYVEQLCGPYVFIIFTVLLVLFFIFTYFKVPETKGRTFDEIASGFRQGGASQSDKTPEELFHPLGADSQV

In the case of `O=C(Cn1cc(C(F)(F)F)cc(Cl)c1=O)N1CCN(S(=O)(=O)c2ccc(Cl)cc2)CC1`, the inhibition in assay [1] is 2.2%; in assay [2], 1.76%; in assay [3], -0.25%.
For the compound `Cc1ccc(C(=O)Nc2ccc(F)c(F)c2F)cc1S(=O)(=O)N1CCCCC1`, the inhibition in assay [1] is 4.08%; in assay [2] it was 3.47%; in assay [3], 0.7%.
For the compound `N#Cc1c(N)n(CCc2ccc(F)cc2)c2nc3ccccc3nc12`, the inhibition in assay [1] is 1.05%; in assay [2], 1.58%; in assay [3] it was -0.08%.
For `COc1ccc2nccc(NCC3(O)CCC(NCc4ccc5c(n4)NC(=O)CS5)CC3)c2n1` (stereo not drawn), the inhibition worked out at 4.33% in assay [1], 3.51% in assay [2] and 4.28% in assay [3].
As to `CCCN(CCC)C(=S)N/N=C1/C(=O)Nc2ccccc21`, the inhibition in assay [1] is 0.67%; in assay [2], -0.6%; in assay [3], -4.34%.
With `CCOC(=O)c1cc(=O)c2ccc(OCC#N)cc2o1`, the figures for the inhibition in assay [1], in assay [2] and in assay [3] were 88.5%, 82.1% and 74.8%, respectively.
As for `CCCC[C@@H](C(=O)NCCc1ccc(Cl)cc1)N1C(=O)CCC1C(=O)Nc1ccc(Cl)c(Cl)c1` (stereo partly drawn), the inhibition in assay [1] is -0.33%; in assay [2], 2.4%; in assay [3], 0.19%.
In the case of `COc1ccc2nccc([C@@H](O)CN3CCC(NC(=O)c4cc5c(F)cc(F)cc5[nH]4)CC3)c2c1`, the inhibition in assay [1] was found to be 18.1%; in assay [2] it was 20.8%; in assay [3], 8.41%.
`CCCCNCCOc1ccc(-c2nc(-c3ccccc3)c(-c3ccccc3)[nH]2)cc1`: the inhibition in assay [1] is 1.09%; in assay [2] it was -0.08%; in assay [3], 0.53%.
Regarding `COc1cccc(CNC[C@@H](O)[C@H](Cc2ccccc2)NC(=O)c2cc(NC(C)C)cc(N3CCCCS3(=O)=O)c2)c1`, the inhibition in assay [1] was -0.22%; in assay [2] it was 1.05%; in assay [3] it was 0.68%.
For `NCCCCNc1cc(-c2ccnc(Nc3cccc(Cl)c3)n2)ccn1`, in that order: 60.5%, 71.8% and 76.5%.
Regarding `COc1cccc(C(=O)Nc2ccc(-c3nc4ccccc4[nH]3)cc2)c1`, the figures for the inhibition in assay [1], in assay [2] and in assay [3] were 3.48%, 1.76% and 0.31%, respectively.
For `CC(C)(NCc1ncc[nH]1)c1nc(-c2ccc(Cl)c(O)c2)c(-c2ccncc2)[nH]1`, in that order: 2.76%, 3.34% and 3.01%.
Take `COc1cc(NC(=O)c2cccc([N+](=O)[O-])c2)cc(S(=O)(=O)c2ccc(Cl)cc2)c1`: the inhibition was -0.46% in assay [1], -1.02% in assay [2] and 0.68% in assay [3].
With `CC(C)N1CCC(N(Cc2ccc(-c3ccc(C(F)(F)F)cc3)cc2)C(=O)Cn2c(SCc3cccc(F)c3F)cc(=O)c3c2CCC3)CC1`, the inhibition in assay [1] was 4.88%; in assay [2], -0.24%; in assay [3], -3.84%.
Consider `CN1CCC(C(=O)Nc2cccc(-c3ccc(-c4nc5ccccc5[nH]4)cc3)c2)CC1`, for which the inhibition was -0.41% in assay [1], 1.25% in assay [2] and 1.04% in assay [3].
As for `COc1ccccc1-c1[nH]c2ccccc2c1CN1CCC(c2c(C)cccc2C)CC1`, the inhibition was determined as 16.3% in assay [1], 16.1% in assay [2] and 11% in assay [3].
In the case of `COc1cccc2c1CCN(CCN1CCC(NC(=O)c3ccc(-c4cccc(Cl)c4Cl)cc3)CC1)C2`, the inhibition in assay [1] is 6.67%; in assay [2], 6.1%; in assay [3] it was 5.27%.
As for `CCc1c(CCNCCCCCCNCCc2ccc3c(c2C)OCO3)ccc2c1OCO2`, the inhibition in assay [1] was determined as 8.6%; in assay [2], 5.13%; in assay [3] it was 10.6%.
For `c1cc(CNCCN2CCNCC2)cc(-c2ccc(-c3nc4ccccc4[nH]3)cc2)c1`, in that order: 18.3%, 16.8% and 13.2%.
For `COc1ccc2nccc([C@@H](O)CN3CCC(NCCc4c[nH]c5ccccc45)CC3)c2c1`, in that order: 9.59%, 11% and 7.8%.
The matching figures for `FC(F)(F)c1ccc(/C=C/c2cncnc2Nc2ccc3[nH]c(Cc4ccccc4)nc3c2)cc1`: 4.97%, 6.03% and 3.94%.
Consider `Cc1nc2nc(N)nc(N)c2c(C)c1Cc1cccc(C#N)c1`, for which the inhibition was found to be 3.44% in assay [1], 2.87% in assay [2] and 2.88% in assay [3].
On to `CCCNCc1ccc(-c2ccc(CN(Cc3cnc(C)cn3)C(=O)CC#N)cc2)nc1`, for which the inhibition in assay [1] is 1.8%; in assay [2], 1.17%; in assay [3], -1.49%.
For the compound `CCc1ccc(-c2cnc(N)c3cc(-c4ccnc(N)n4)ccc23)cc1`, the inhibition in assay [1] was -0.81%; in assay [2], -4.63%; in assay [3], -1.72%.
For `Cc1cccc2nc(C3CCN(CC4CCN(C(=O)/C=C/c5ccc(Cl)c(Cl)c5)CC4)CC3)[nH]c12`, in that order: 10.9%, 11.5% and 10.6%.
For `O=C(Nc1ccc(OCc2ccccc2)cc1)c1nc2ccccc2nc1Cl`, in that order: 1.33%, 1.29% and 1.34%.
For the compound `O=S(=O)(Nc1cccc(CCN2CCC(N3CCCCC3)CC2)c1)c1ccc(Cl)cc1`, the inhibition turned out to be 1.09% in assay [1], 1.72% in assay [2] and 0.8% in assay [3].
On to `Cn1cc(C2CCN(CCCCNC(=O)c3sc(-c4ccc(C(F)(F)F)cc4)nc3CO)CC2)c2ccccc21`, for which the inhibition in assay [1] is -3.34%; in assay [2], -1.85%; in assay [3], -0.2%.
As for `Cc1nc(C)c(-c2ccc(Oc3ccc([S+](C)[O-])cc3)cc2)c(O)c1Br` (stereo not drawn), the figures for the inhibition in assay [1], in assay [2] and in assay [3] were 3.66%, 3.7% and 3.99%, respectively.
As for `COc1cccc(-c2nn(C)c3sc(C(=O)Nc4cccnc4)cc23)c1`, the inhibition in assay [1] was 0.24%; in assay [2], -1.97%; in assay [3] it was -0.35%.
In the case of `CCC1CN2CCc3c([nH]c4ccccc34)[C@@H]2C[C@@H]1CC1NCCc2cc(OC)c(OC)cc21` (stereo partly drawn), the inhibition is -0.82% in assay [1], -1.25% in assay [2] and -1.42% in assay [3].
As to `Cc1cc(NC(=O)c2ccco2)ccc1OC1CCN(Cc2ccccc2)CC1`, the figures for the inhibition in assay [1], in assay [2] and in assay [3] were 0.52%, 4.72% and 1.9%, respectively.
Turning to `Oc1ccc2[nH]c(-c3cccc(F)c3)nc2c1CN1CCCC1`, the inhibition in assay [1] was determined as 4.75%; in assay [2] it was 3.49%; in assay [3] it was 1.21%.
In the case of `Oc1ccc(CCNc2nc(NCCCOc3ccccc3-c3cccc(C(F)(F)F)c3)nc(N3CCNCC3)n2)cc1`, the inhibition in assay [1] was 4.36%; in assay [2], 4.82%; in assay [3], 5.07%.
For `CC(C)c1cn2c3c(cc(C(=O)N[C@@H](Cc4ccccc4)[C@H](O)CNC4CCCCC4)cc13)N(C)S(=O)(=O)CC2`, the inhibition was -1.18% in assay [1], -0.34% in assay [2] and -2.44% in assay [3].
